Our source for the Potency values is PubChem BioAssay (NCATS).

Results filed as inconclusive are left out. A call without a number means that no potency is given here. Activity calls are given as the source filed them. Calls come from the whole dose curve; as a rule, active = well fitted curve in the direction sought with a large enough effect; inconclusive = small, poorly fitted or top-dose-only effect, or another doubt; inactive = no such curve, though single readings can be large or run the other way.

Sequence of Glucagon-like peptide 1 receptor (Homo sapiens) (P43220 whole entry, looked up): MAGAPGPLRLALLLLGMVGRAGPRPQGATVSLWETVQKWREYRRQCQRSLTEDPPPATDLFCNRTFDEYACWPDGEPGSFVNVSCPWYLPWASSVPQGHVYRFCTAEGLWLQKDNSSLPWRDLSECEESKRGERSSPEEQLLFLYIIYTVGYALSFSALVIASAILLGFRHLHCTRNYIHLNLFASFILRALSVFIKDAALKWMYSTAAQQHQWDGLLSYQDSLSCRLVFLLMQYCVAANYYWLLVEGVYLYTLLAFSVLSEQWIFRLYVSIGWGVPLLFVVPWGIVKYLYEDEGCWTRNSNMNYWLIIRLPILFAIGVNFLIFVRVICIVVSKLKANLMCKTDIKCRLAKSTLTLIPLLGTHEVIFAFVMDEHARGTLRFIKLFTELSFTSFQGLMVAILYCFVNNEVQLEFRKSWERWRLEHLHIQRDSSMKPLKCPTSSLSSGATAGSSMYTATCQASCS

The target of this experiment is Glucagon-like peptide 1 receptor (Homo sapiens) (UniProt P43220). The experiment is described as follows: qHTS of GLP-1 Receptor Agonists: LOPAC Validation (AID 624148).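 Note: luminescence from a luciferase reporter switched on by cAMP; higher luminescence signal means agonism.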 The settings on record: GLP-1R agonist cell assay; series mostly up to 46.1 µM. From the text:
The overall goal of this project was to develop a novel assay for discovering small molecule ligands for class B1 G protein-coupled receptors (GPCRs). Very few agonists (or inverse agonists) with generally weak activity for this entire group of physiologically important receptors are known to date. To establish proof-of-principle that this critical bottleneck can be overcome with a suitable screening approach, our studies focused on the class B1 receptor for glucagon-like peptide-1 (GLP-1R), a potential therapeutic target for diabetes and neurodegenerative disease.
The assay was developed in a "mix and measure" format using a cell-based functional readout. Toward this goal, stably transfected HEK293 cell clones were established that co-express (i) a cAMP-responsive luciferase reporter gene, and (ii) GLP-1Rs that upon ligand interaction either stimulate (agonists) or inhibit (inverse agonists) luciferase activity. In different cell lines to be used for screening, expressed GLP-1Rs are specifically optimized for high sensitivity detection of either weak agonists (hypersensitive receptor) or inverse agonists (constitutively active receptor mutant). In addition, control cell lines were developed that express either the cAMP-responsive reporter gene without recombinant GLP-1Rs (enabling initial exclusion of GLP-1R independent effects of candidate probes), or the reporter gene together with wild type GLP-1Rs (for confirmation of probe activity at this receptor), or the reporter gene in combination with the constitutively active orphan receptor GPR119 (enabling initial exclusion of GLP-1R independent inhibitory effects of candidate inverse agonists).
To that end, this assay was optimized for 1536-well format and screened against the MLSMR.
NIH Molecular Libraries Probe Production Network [MLPCN]
NIH Chemical Genomics Center [NCGC]
PI Name: Martin Beinborn, Tufts Medical Center
In a white solid 1536-well plate, 6 uL of cells are dispensed in DMEM without phenol red, 10% Nu serum, and 1% pen-strep medium. The plates are then incubated for 12 hours at 37 deg C at 5% CO2 before 23 nL of compounds are added. After a 4-6 hr incubation at37 deg C and 5% CO2, 3 uL of detection reagent are added and after a 12 min incubation at RT, a luminescent read is obtained on the ViewLux.
Consider `C=CC[C@H](N)C(=O)O`, for which the Potency result is “inactive”.

On to `COc1cc2c(CCNC(C)=O)c[nH]c2cc1O`, for which the Potency entry is “inactive”.

On to `NCCCCN`, for which the Potency entry is “inactive”.

Regarding `CN1Cc2sccc2C(c2ccc(O)c(O)c2)C1` (stereo not given), the Potency entry was “inactive”.

`CN1CCC2(CCN3CCc4c(oc5ccccc45)C3C2)N(C)C1=O` (stereo not given): the Potency entry was “inactive”.

For the compound `CC1=C(/C=C/C(C)=C/C=C/C(C)=C\C(=O)O)C(C)(C)CCC1`, the Potency entry was “inactive”.

For `COc1ccc2c(c1)CCC1C2CC[C@@]2(C)C1CC[C@@H]2NCCCCCCN1C(=O)C=CC1=O` (stereo not given in full), the Potency result is “inactive”.

As for `NCCS(=O)O`, the Potency result was “inactive”.

As to `CC[N+](CC)(CC)CC(=O)Nc1c(C)cccc1C`, the Potency entry was “inactive”.

Regarding `CC(N)=NCCCC[C@@H](N)C(=O)O`, the Potency result was “inactive”.

In the case of `CC(=O)[C@H]1CCC2C3CC=C4C[C@@H](OS(=O)(=O)O)CC[C@]4(C)C3CC[C@@]21C` (stereo not given in full), the Potency result is “inactive”.

On to `O=C(OCCN1CCOCC1)C1(c2ccccc2)CCCCC1`, for which the Potency result was “inactive”.

As for `C/C(=C\c1ccc(C(=O)O)cc1)c1ccc2c(c1)C(C)(C)CCC2(C)C`, the Potency result is “inactive”.

Take `COC1(C2=NCCN2)COc2ccccc2O1` (stereo not given): the Potency result was “inactive”.

With `CC1=C(C(=O)O)N2C(=O)[C@@H](NC(=O)C(N)C3=CCC=CC3)[C@H]2SC1` (stereo not given in full), the Potency result was “inactive”.

As to `O=C(O)CCC/C=C\C[C@@H]1[C@@H](/C=C/[C@H](O)C2Cc3ccccc3C2)[C@@H](F)C[C@@H]1O`, the Potency result is “inactive”.

Consider `N[C@@H](Cc1ccc(O)c(I)c1)C(=O)O`, for which the Potency entry is “inactive”.

For the compound `CCCCCCCCCCCCCCCCCCOC[C@H](COP(=O)([O-])OCC[N+](C)(C)C)OC`, the Potency result is “inactive”.

On to `OC[C@H]1O[C@H](n2cnc3c(N[C@H]4CCC[C@@H]4O)ncnc32)[C@H](O)[C@@H]1O`, for which the Potency result was “inactive”.

As for `O=c1ccn([C@@H]2O[C@H](COP(=O)(O)OP(=O)(O)O)[C@@H](O)[C@H]2O)c(=O)[nH]1`, the Potency entry is “inactive”.

Consider `COc1cc(/C=C(\C#N)C(=O)Nc2nnc(C(F)(F)F)s2)ccc1OCc1ccc(C(F)(F)F)cc1C(F)(F)F`, for which the Potency result is “inactive”.

As to `COc1cc(N)c(Cl)cc1C(=O)OCCN1CCCCC1`, the Potency result was “inactive”.

For `Cc1ccc([N+](=O)[O-])cc1S(=O)(=O)N(C)C`, the Potency entry is “inactive”.

Take `O=[N+]([O-])c1cccc2cn[nH]c12`: the Potency entry is “inactive”.

Take `NCC(O)C1CCCCCCC1` (stereo not given): the Potency result was “inactive”.

Turning to `CSc1nc(N)c2ncn([C@@H]3O[C@H](COP(=O)(O)OP(=O)(O)O)C(O)[C@H]3O)c2n1` (stereo not given in full), the Potency entry is “inactive”.

In the case of `N[C@H](C(=O)O)[C@H](Cc1ccccc1)C(=O)O`, the Potency entry is “inactive”.

For `CN(C)C(=O)/N=N/C(=O)N(C)C`, the Potency entry was “inactive”.

In the case of `NC1CCN(O)C1=O` (stereo not given), the Potency result is “inactive”.

With `N#Cc1cc2nc(O)c(O)nc2cc1[N+](=O)[O-]`, the Potency entry was “inactive”.

`CC(=O)SC1CC2=CC(=O)CC[C@]2(C)C2CC[C@@]3(C)C(CC[C@@]34CCC(=O)O4)C12` (stereo not given in full): the Potency entry is “inactive”.

Take `COC(=O)C1=C(C)NC(C)=C([N+](=O)[O-])C1c1ccccc1C(F)(F)F` (stereo not given): the Potency result is “inactive”.

For `Cc1nc(N=Nc2ccc(C(=O)O)cc2)c(COP(=O)(O)O)c(C=O)c1O`, the Potency result is “inactive”.

With `CC(N)(Cc1ccc(O)cc1)C(=O)O` (stereo not given), the Potency result is “inactive”.

Turning to `C=C1C[C@@]23CC[C@H]4[C@@](C)(CCC[C@@]4(C)C(=O)OC4OC(CO)C(O)C(O)C4O)[C@@H]2CC[C@]1(OC1OC(CO)C(O)C(O)C1OC1OC(CO)C(O)C(O)C1O)C3` (stereo not given in full), the Potency entry was “inactive”.

Turning to `CCCCCCCCCCCCCCSCC(=O)O`, the Potency result was “inactive”.

In the case of `CN(CC[C@@H](Oc1ccc(C(F)(F)F)cc1)c1ccccc1)CC(=O)O`, the Potency entry was “inactive”.

Take `C[C@H](NC(=O)/C(C#N)=C/c1ccc(O)c(O)c1)c1ccccc1`: the Potency result is “inactive”.

`C[C@@]1(C2CCCC2)Cc2cc(OCC(=O)O)c(Cl)c(Cl)c2C1=O`: the Potency entry was “inactive”.

`Oc1ccc(Cn2cc[nH]c2=S)cc1`: the Potency entry is “inactive”.
